Measured values taken from PubChem BioAssay (NCATS).
Results filed as inconclusive are left out. Calls of active or inactive are those of the source. Unless noted, calls follow the shape of the dose curve; as a rule, active = well fitted curve in the direction sought with a large enough effect; inconclusive = small, poorly fitted or top-dose-only effect, or another doubt; inactive = no such curve, though single readings can be large; an effect the other way counts as inactive or inconclusive.

Legend:
OV90 = assay: Primary qHTS to identify gynecologic anti-cancer compounds using libraries of approved drugs and bioactive compounds (AID 1345084); conditions: Gynecologic cancer cell panel viability, ATPlite luminescence, 48 h; series mostly up to 57.5 µM; also: nearly all actives have a fitted effect of over 55% in size; also: potency is read from the fitted curve at half-maximal effect
Method in brief: (§1)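 Measured: luminescence after ATPlite addition (15 min, RT). Exposure: 48 h, 37 C, 5% CO2.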

PA-1 = assay: as above; conditions: Gynecologic cancer cell panel viability, ATPlite luminescence, 48 h; series mostly up to 57.5 µM
Method in brief: as §1

SKOV3 = assay: as above; conditions: Gynecologic cancer cell panel viability, ATPlite luminescence, 48 h; series mostly up to 57.5 µM
Method in brief: as §1

Tov-21-G = assay: as above; conditions: Gynecologic cancer cell panel viability, ATPlite luminescence, 48 h; series mostly up to 57.5 µM
Method in brief: as §1

Tov112D = assay: as above; conditions: Gynecologic cancer cell panel viability, ATPlite luminescence, 48 h; series mostly up to 57.5 µM
Method in brief: as §1

[1] = qHTS assay to identify inhibitors of the type 1 interferon - major histocompatibility complex class I in skeletal muscle: Counter screen cell viability and HiBit confirmation (AID 1347412); conditions: iHSKM muscle cells + IFN-b, HiBiT or CellTiter-Glo, 24 h; for activity change, negative = inhibition: at 45.9 µM (top of the series); also: potency is read from the fitted curve at half-maximal effect; as to activity change, negative = inhibition: % is scaled to controls: 0 for no effect and ±100 for the full control effect; as to all read-outs here: nearly all actives have a fitted effect of over 60% in size
Method in brief: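 CRISPR HLA-B*08:01-HiBit immortalized human myoblasts (C25cl48) stimulated with 4 ng/ml IFN-beta and compounds (12-point 1:3, top 46 uM final) for 24 h at 37 C. Duplicate plates read by HiBit lytic luminescence or CellTiter Glo ATP.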

[2] = molecular target: Nuclear receptor subfamily 1 group I member 2 (Rattus norvegicus) (UniProt Q9R1A7); assay: qHTS assay for small molecule activators of the rat pregnane X receptor (rPXR) signaling pathway (AID 651751; call rule not given here; also: 0% is about no effect); conditions: rPXR reporter cells, luciferase (One-Glo), 24 h
[3] = qHTS assay for small molecule activators of the human pregnane X receptor (PXR) signaling pathway (AID 720659; call rule not given here; also: 0% is about no effect)
[4] = Drug repurposing screens with cells derived from glioblastoma tumor samples (AID 1345199); conditions: GBM patient neurospheres viability, ATP luminescence, 48 h; also: % is scaled to controls: 0 for no effect and ±100 for the full control effect; nearly all actives have a fitted effect of over 40% in size
Method in brief: (§2)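 Primary testing used CD133+ neurospheres from four GBM patients, seven concentrations, 48 h exposure and ATP-based viability; confirmation added three slower-growing patient lines.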

astro = assay: as above; conditions: viability, ATP luminescence, 48 h; series mostly up to 45.9 µM
Method in brief: as §2

Nuclear receptor subfamily 1 group I member 2 (Rattus norvegicus), sequence (Q9R1A7 whole entry, looked up): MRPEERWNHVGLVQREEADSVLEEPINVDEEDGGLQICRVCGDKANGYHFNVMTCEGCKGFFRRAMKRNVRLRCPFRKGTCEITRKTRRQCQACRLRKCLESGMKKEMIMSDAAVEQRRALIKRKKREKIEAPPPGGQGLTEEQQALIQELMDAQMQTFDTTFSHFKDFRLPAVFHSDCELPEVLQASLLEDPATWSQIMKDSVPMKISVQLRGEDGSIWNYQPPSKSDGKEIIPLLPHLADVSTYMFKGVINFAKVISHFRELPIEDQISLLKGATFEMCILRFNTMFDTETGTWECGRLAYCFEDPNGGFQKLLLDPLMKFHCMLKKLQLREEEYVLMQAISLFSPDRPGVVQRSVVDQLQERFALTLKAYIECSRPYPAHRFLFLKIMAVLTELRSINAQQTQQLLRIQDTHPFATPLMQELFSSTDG

Cc1nc(N)ncc1-c1nc(N2CCOCC2)c2sc(C(C)(C)O)cc2n1
active: Potency (OV90) 3.55 µM | Potency (PA-1) 7.94 µM | Potency (SKOV3) 2.82 µM | Potency (Tov-21-G) 7.94 µM

COc1ccc(-c2cc3c(C)nc(N)nc3n(C3CCC(OCCO)CC3)c2=O)cn1 (centres undefined)
active: Potency (OV90) 2 µM | Potency (PA-1) 2.51 µM | Potency (SKOV3) 1.26 µM | Potency (Tov-21-G) 6.31 µM

COc1cc2c(Oc3ccc(NC(=O)C4(C(=O)Nc5ccc(F)cc5)CC4)cc3F)ccnc2cc1OCCCN1CCOCC1
active: Potency (OV90) 12.6 µM | Potency (PA-1) 28.2 µM | Potency (SKOV3) 22.4 µM | Potency (Tov-21-G) 15.8 µM | Potency (Tov112D) 12.6 µM

CC(O)C1C(=O)N2C(C(=O)O)=C(SC3CNC(C(=O)N(C)C)C3)C(C)C12 (centres undefined)
inactive: Potency (OV90) | Potency (PA-1) | Potency (SKOV3) | Potency (Tov-21-G) | Potency (Tov112D)

Cc1ccc(NC(=O)C2(c3ccc4c(c3)OC(F)(F)O4)CC2)nc1-c1cccc(C(=O)O)c1
inactive: Potency (OV90) | Potency (PA-1) | Potency (SKOV3) | Potency (Tov-21-G) | Potency (Tov112D)

Clc1cccc(-n2nnnc2NCc2ccccc2Oc2ccccn2)c1Cl
inactive: Potency (OV90) | Potency (PA-1) | Potency (SKOV3) | Potency (Tov-21-G) | Potency (Tov112D)

COc1cccc2c(NCc3ccccc3)nc(-n3c(N)nc4ccccc43)nc12
active: Potency (OV90) 25.1 µM

COc1cc(C)c(Sc2cnc(NC(=O)c3ccc(CNC(C)C(C)C)cc3)s2)cc1C(=O)N1CCN(C(C)=O)CC1 (centres undefined)
active: Potency (PA-1) 22.4 µM
inactive: Potency (OV90)

Cn1c(CNc2ccc(C(=N)N)cc2)nc2cc(C(=O)N(CCC(=O)O)c3ccccn3)ccc21
inactive: Potency (OV90) | Potency (PA-1) | Potency (SKOV3) | Potency (Tov-21-G) | Potency (Tov112D)

CC(C)(C)c1cc(NC(=O)Nc2ccc(-c3cn4c(n3)sc3cc(OCCN5CCOCC5)ccc34)cc2)no1
inactive: Potency (OV90) | Potency (PA-1) | Potency (SKOV3) | Potency (Tov-21-G) | Potency (Tov112D)

O=C(Nc1cn[nH]c1-c1nc2ccc(CN3CCOCC3)cc2[nH]1)NC1CC1
active: Potency (OV90) 11.2 µM | Potency (PA-1) 8.91 µM | Potency (SKOV3) 10 µM | Potency (Tov-21-G) 2.24 µM | Potency (Tov112D) 11.2 µM | Potency ([1]; HiBiT) 1.98 µM
inactive: activity change, negative = inhibition ([1]; Viability) 61.5%

Cc1ccc(C(=O)Nc2ccc(CN3CCN(C)CC3)c(C(F)(F)F)c2)cc1C#Cc1cnc2cccnn12
active: Potency (OV90) 15.8 µM | Potency (PA-1) 8.91 µM | Potency (SKOV3) 10 µM | Potency (Tov-21-G) 7.08 µM | Potency (Tov112D) 7.94 µM | Potency ([1]; HiBiT) 6.25 µM | Potency ([1]; Viability) 15.7 µM

O=C(Cc1ccc(-c2ccc(OCCN3CCOCC3)cc2)cn1)NCc1ccccc1
active: Potency (OV90) 2.82 µM | Potency (PA-1) 1.26 µM | Potency (Tov-21-G) 2 µM | Potency (Tov112D) 1 µM

N#Cc1c(O)c2c(-c3ccc(-c4ccccc4O)cc3)csc2[nH]c1=O
inactive: Potency (OV90) | Potency (PA-1) | Potency (SKOV3) | Potency (Tov-21-G) | Potency (Tov112D)

O=C(O)CCCc1c[nH]c2ccccc12
inactive: Potency (OV90) | Potency (PA-1) | Potency (SKOV3) | Potency (Tov-21-G) | Potency (Tov112D) | max response [2] -0.908% | outcome [3]

Nc1ccccc1NC(=O)c1ccc(CNC(=O)OCc2cccnc2)cc1
active: Potency (OV90) 0.631 µM | Potency (PA-1) 3.16 µM | Potency (Tov-21-G) 8.91 µM

C#Cc1cccc(Nc2ncnc3cc(OC)c(OCCCCCCC(=O)NO)cc23)c1
active: Potency (OV90) 5.62 µM | Potency (PA-1) 5.01 µM | Potency (SKOV3) 8.91 µM | Potency (Tov-21-G) 10 µM | Potency (Tov112D) 7.08 µM | Potency ([1]; HiBiT) 2.49 µM
inactive: activity change, negative = inhibition ([1]; Viability) -17%

CN(C)c1nc(Cc2ccc(NC(=O)c3ccc4ccccc4c3)cc2)nc(Cl)c1CC(=O)O
inactive: Potency (OV90) | Potency (PA-1) | Potency (Tov-21-G) | Potency (Tov112D)

C=CC(=O)N1CCC[C@@H](n2nc(-c3ccc(Oc4ccccc4)cc3)c3c(N)ncnc32)C1
inactive: Potency (OV90) | Potency (PA-1) | Potency (Tov-21-G) | Potency (Tov112D)

COc1cc(C(=O)NS(=O)(=O)c2ccccc2C)ccc1Cc1cn(C)c2ccc(NC(=O)OC3CCCC3)cc12
inactive: Potency (OV90) | Potency (PA-1) | Potency (SKOV3) | Potency (Tov-21-G) | Potency (Tov112D) | activity, negative = cell killing ([4]; at 45.9 µM (top of the series), tumour line B) -14.2% | activity, negative = cell killing ([4]; at 45.9 µM (top of the series), tumour line D) -15.9% | activity, negative = cell killing ([4]; at 46.1 µM (top of the series), tumour line C) 5.07% | Potency (astro)

CC(C)c1cc(C(=O)N2Cc3ccc(CN4CCN(C)CC4)cc3C2)c(O)cc1O
active: Potency (OV90) 0.501 µM | Potency (PA-1) 0.501 µM | Potency (Tov-21-G) 0.355 µM

CNC(=O)c1ccccc1Nc1nc(Nc2ccc(N3CCOCC3)cc2OC)ncc1Cl
active: Potency (OV90) 1 µM | Potency (PA-1) 14.1 µM | Potency (SKOV3) 11.2 µM | Potency (Tov-21-G) 12.6 µM | Potency ([1]; HiBiT) 1.4 µM

CC(C)(O)c1cc2nc(-c3cnc(N)nc3)nc(N3CCOCC3)c2s1
active: Potency (OV90) 2.82 µM | Potency (PA-1) 8.91 µM | Potency (Tov-21-G) 3.16 µM
